This is an account of results in PubChem BioAssay (Tox21).

The nature of assay [1]: qHTS assay to test for compound auto fluorescence at 535 nm (green) in HEK293 cells (AID 720680). (Quantitative high-throughput screening tests each substance at several concentrations.)
Assay [2] can be described thus: qHTS assay to test for compound auto fluorescence at 460 nm (blue) in HEK293 cell free culture (AID 720681). A digest of the protocol:
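Compounds were added to cell-free DMEM with 10% FBS and fluorescence read directly. The blue channel used 405 nm excitation and 460 nm emission, with triamterene as the reference fluorophore.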

Assay [3] can be described thus: qHTS assay to test for compound auto fluorescence at 535 nm (green) in HEK293 cell free culture (AID 720682). A digest of the protocol:
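Read-out: 485/535 nm fluorescence intensity, calibrated against fluorescein. Medium only (DMEM + 10% FBS, no cells); test compound or DMSO vehicle added by pintool before plate reading.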

Assay [4] in a line: qHTS assay to test for compound auto fluorescence at 590 nm (red) in HEK293 cell free culture (AID 720683). In a few lines:
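Cell-free wells of DMEM with 10% FBS received compound, and intrinsic fluorescence was read at excitation/emission 540/590 nm. Values expressed as equivalence to Rose Bengal sodium.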

Assay [5] is described as follows: qHTS assay to test for compound auto fluorescence at 590 nm (red) in HepG2 cell free culture (AID 720684). A digest of the protocol:
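Compounds are added to culture medium (MEM, 10% FBS) lacking cells, then fluorescence is read at excitation 540 nm, emission 590 nm, with Rose Bengal sodium as the equivalency standard.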

Assay [6] can be described thus: qHTS assay to test for compound auto fluorescence at 460 nm (blue) in HepG2 cell free culture (AID 720685). A digest of the protocol:
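Compound (23 nL) or DMSO pinned into cell-free MEM with 10% FBS; blue fluorescence read at 405/460 nm excitation/emission, expressed as auto-fluorescence equivalency to triamterene.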

Assay [7] can be described thus: qHTS assay to test for compound auto fluorescence at 535 nm (green) in HepG2 cell free culture (AID 720686).
Assay [8] is described as follows: qHTS assay to test for compound auto fluorescence at 460 nm (blue) in HepG2 cells (AID 720687). In a few lines:
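HepG2 cells in MEM with 10% FBS, attached overnight at 37 C, were exposed to compound or DMSO for 1 hr at 37 C, 5% CO2. Blue fluorescence was read at 405/460 nm, with triamterene as reference fluorophore.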

Assay [9] can be described thus: qHTS assay to identify small molecule antagonists of the glucocorticoid receptor (GR) signaling pathway - cell viability counter screen (AID 720693). Note: nearly all actives have a fitted effect of over 55% in size.
Assay [10] in a line: qHTS assay for identifying genotoxic compounds that show differential cytotoxicity against isogenic chicken DT40 cell lines with known DNA damage response pathways - Rev3 mutant cell line (AID 743014). Note: nearly all actives have a fitted effect of over 55% in size. Note: potency is the fitted concentration of half-maximal effect.
Assay [11] is described as follows: qHTS assay for identifying genotoxic compounds that show differential cytotoxicity against isogenic chicken DT40 cell lines with known DNA damage response pathways - Rad54/Ku70 mutant cell line (AID 743015). Note: nearly all actives have a fitted effect of over 60% in size. Note: potency is the fitted concentration of half-maximal effect.
Assay [12] in a line: qHTS assay to identify small molecule antagonists of the androgen receptor (AR) signaling pathway - cell viability counter screen (AID 743033; note: nearly all actives have a fitted effect of over 45% in size).
A short description of assay [13]: qHTS assay to identify small molecule antagonists of the androgen receptor (AR) signaling pathway using the MDA cell line - cell viability counter screen (AID 743041; note: nearly all actives have a fitted effect of over 45% in size). In a few lines:
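Same-well cytotoxicity was assessed by CellTiter-Fluor in MDA-kb2 AR-luc cells after 16 h of compound treatment under R1881 agonism.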

The nature of assay [14]: qHTS assay for identifying genotoxic compounds that show differential cytotoxicity against isogenic chicken DT40 cell lines with known DNA damage response pathways - wild type cell line (AID 743012). Note: nearly all actives have a fitted effect of over 60% in size. Note: potency is the fitted concentration of half-maximal effect. In a few lines: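 Cells (DT40 wild type, 300/well) are treated with DMSO-dissolved compounds after a ~0.5 h pre-incubation and kept 40 h at 37 C/5% CO2. Viability is then measured by CellTiter-Glo luminescence following 30 min at room temperature.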

In assay [15] the target is Androgen receptor (Homo sapiens) (UniProt P10275). Description: qHTS assay to identify small molecule antagonists of the androgen receptor (AR) signaling pathway (AID 743035; active = well fitted inhibition curve with a large enough effect in the signal ratio in the repeat runs, not every such curve was filed as active; the % refers to the signal ratio). A digest of the protocol:
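Antagonism is scored as loss of R1881-driven beta-lactamase reporter expression in HEK293 cells carrying the reporter under a UAS element, after 16 h co-treatment at 37C and a 2 h room-temperature FRET substrate read.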

Assay [16] has the same target. The assay is described as follows: qHTS assay to identify small molecule agonists of the androgen receptor (AR) signaling pathway (AID 743036; active = well fitted activation curve with a large enough effect in the signal ratio in the repeat runs, with a control signal flat, not every such curve was filed as active; the % refers to the signal ratio). A digest of the protocol:
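HEK293 cells stably carrying a UAS-driven beta-lactamase reporter (GeneBLAzer AR-UAS-bla-GripTite) were plated at 2,000 cells/well, rested 4 h at 37C, then exposed to compounds in DMSO for 16 h. LiveBLAzer B/G FRET substrate was added for 2 h at room temperature; fluorescence read.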

For assay [17] the target is unchanged. The assay is described as follows: qHTS assay to identify small molecule agonists of the androgen receptor (AR) signaling pathway using the MDA cell line (AID 743040; note: nearly all actives have a fitted effect of over 20% in size). A digest of the protocol: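 Human breast carcinoma MDA-kb2 reporter cells (MMTV-luc, AR/GR elements) were treated for 16 h at 37C in 0% CO2 following a 5 h settling period. Signal was quantified by ONE-Glo luminescence.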

Assay [18] has the same target. The assay is described as follows: qHTS assay to identify small molecule antagonists of the androgen receptor (AR) signaling pathway using the MDA cell line (AID 743042; note: nearly all actives have a fitted effect of over 55% in size). In a few lines:
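MDA-kb2 breast carcinoma cells carrying MMTV-luciferase (AR/GR responsive) were co-treated with compounds and the agonist R1881 for 16 h at 37C. Inhibition read as ONE-Glo luminescence; CellTiter-Fluor fluorescence measured in parallel for cytotoxicity.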

Assay [19] deals with Glucocorticoid receptor (Homo sapiens) (UniProt P04150). Description: qHTS assay to identify small molecule agonists of the glucocorticoid receptor (GR) signaling pathway (AID 720691; active = well fitted activation curve with a large enough effect in the signal ratio in the repeat runs, not every such curve was filed as active; the % refers to the signal ratio). The note with it: GR-bla HeLa, beta-lactamase reporter ratio, 18 h; activation: at 62.4 µM (top of the series). In a few lines: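 Agonist mode in a HeLa line carrying a GRE-controlled beta-lactamase reporter. Compounds act for 18 h at 37 C before a 2 h room-temperature FRET substrate step and fluorescence reading.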

Assay [20] has the same target. The assay is described as follows: qHTS assay to identify small molecule antagonists of the glucocorticoid receptor (GR) signaling pathway (AID 720692; active = well fitted inhibition curve with a large enough effect in the signal ratio in the repeat runs, not every such curve was filed as active; the % refers to the signal ratio). A digest of the protocol:
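Cells plated, rested 4 h at 37 C/5% CO2; compounds in DMSO pin-transferred; dexamethasone added to 5 nM final; 18 h at 37 C; B/G FRET substrate added, 2 h room temperature; fluorescence measured.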

The structures appear in SMILES notation. Results filed as inconclusive are left out. Calls of active or inactive are those of the source. Unless noted, calls come from the whole dose curve; as a rule, active = well fitted curve in the direction sought with a large enough effect in the repeat runs; inconclusive = weak or mixed curves; inactive = no such curve, though single readings can be large; an effect the other way counts as inactive or inconclusive.

Sequence of Androgen receptor (Homo sapiens) (P10275 whole entry, looked up): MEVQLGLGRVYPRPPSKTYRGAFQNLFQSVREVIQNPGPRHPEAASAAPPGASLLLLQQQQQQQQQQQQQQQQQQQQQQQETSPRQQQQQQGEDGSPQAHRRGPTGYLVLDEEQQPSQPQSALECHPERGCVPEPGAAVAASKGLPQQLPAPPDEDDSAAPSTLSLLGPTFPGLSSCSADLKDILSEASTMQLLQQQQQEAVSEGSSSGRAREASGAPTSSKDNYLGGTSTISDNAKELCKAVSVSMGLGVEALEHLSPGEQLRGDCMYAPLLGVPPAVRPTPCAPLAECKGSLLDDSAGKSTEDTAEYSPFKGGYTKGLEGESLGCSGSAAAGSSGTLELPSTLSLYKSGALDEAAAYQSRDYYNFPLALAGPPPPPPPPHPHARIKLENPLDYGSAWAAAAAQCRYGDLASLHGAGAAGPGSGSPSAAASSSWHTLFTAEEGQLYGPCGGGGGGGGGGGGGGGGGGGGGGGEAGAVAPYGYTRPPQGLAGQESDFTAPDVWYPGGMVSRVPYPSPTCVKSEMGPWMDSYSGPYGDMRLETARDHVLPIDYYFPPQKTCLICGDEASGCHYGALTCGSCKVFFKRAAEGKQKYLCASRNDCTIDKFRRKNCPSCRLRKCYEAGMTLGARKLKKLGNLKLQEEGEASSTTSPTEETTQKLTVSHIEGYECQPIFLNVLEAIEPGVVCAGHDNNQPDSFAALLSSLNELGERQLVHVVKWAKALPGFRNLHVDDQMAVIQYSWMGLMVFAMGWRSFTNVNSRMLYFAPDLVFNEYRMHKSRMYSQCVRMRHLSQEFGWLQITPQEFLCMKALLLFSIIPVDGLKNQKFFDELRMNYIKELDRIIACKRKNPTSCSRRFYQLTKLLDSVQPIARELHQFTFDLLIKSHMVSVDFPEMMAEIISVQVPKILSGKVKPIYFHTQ
Sequence of Glucocorticoid receptor (Homo sapiens) (P04150 whole entry, looked up): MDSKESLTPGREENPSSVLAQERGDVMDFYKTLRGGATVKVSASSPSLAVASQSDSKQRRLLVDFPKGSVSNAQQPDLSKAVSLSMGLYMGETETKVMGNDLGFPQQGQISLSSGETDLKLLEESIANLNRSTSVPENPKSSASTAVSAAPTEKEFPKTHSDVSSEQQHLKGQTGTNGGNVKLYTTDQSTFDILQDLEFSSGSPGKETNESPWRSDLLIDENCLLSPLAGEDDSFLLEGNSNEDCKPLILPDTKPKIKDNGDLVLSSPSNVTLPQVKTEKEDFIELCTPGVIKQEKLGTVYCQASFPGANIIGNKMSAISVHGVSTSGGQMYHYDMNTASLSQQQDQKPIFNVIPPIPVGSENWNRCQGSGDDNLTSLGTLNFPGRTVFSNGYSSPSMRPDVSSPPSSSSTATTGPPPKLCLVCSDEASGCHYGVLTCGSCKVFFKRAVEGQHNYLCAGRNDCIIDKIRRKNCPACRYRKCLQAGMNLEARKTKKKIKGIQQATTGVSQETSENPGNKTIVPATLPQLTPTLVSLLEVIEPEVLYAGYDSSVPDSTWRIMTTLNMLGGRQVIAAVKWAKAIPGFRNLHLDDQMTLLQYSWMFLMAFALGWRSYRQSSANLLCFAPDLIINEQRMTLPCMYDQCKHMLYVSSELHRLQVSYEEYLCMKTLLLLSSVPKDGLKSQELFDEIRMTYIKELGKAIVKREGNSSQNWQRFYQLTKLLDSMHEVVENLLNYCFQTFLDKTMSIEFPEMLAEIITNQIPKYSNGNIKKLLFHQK

Consider `CCCCC[C@H](O)/C=C/[C@@H]1[C@H]2C/C(=C/CCCC(=O)O)O[C@H]2C[C@H]1O`, for which the Potency result in assay [1], in assay [2], in [3], in assay [4], in [5] and in assay [7] was “inactive” in each case. Further, the Potency entry in assay [9], in [10], in assay [11], in [12] and in assay [13] was “inactive” each time. The result in [6] and in assay [8] was inactive.

Regarding `CCN(CC)CCOCCOC(=O)C(CC)(CC)c1ccccc1`, the Potency entry in [1], in assay [2], in [3], in assay [4], in assay [5] and in assay [7] was “inactive” throughout. The Potency result in assay [9] and in assay [13] was “inactive” in each case. Also, the molecule was classed as inactive in assay [6] and in assay [8]. The Potency in assay [14] was 3.35 µM (active); in assay [11] it was 4.73 µM (active).

Regarding `CNC(C)CCC=C(C)C` (configuration not stated), the Potency result in assay [1], in assay [2], in assay [3], in [4], in [5] and in assay [7] was “inactive” in each case. In addition, the Potency result in [9], in assay [12] and in assay [13] was “inactive” throughout. Moreover, the outcome in [6] and in assay [8] was inactive. Also, the Potency in assay [10] was 29.8 µM (active).

For `Cc1nnc(C(C)C)n1C1C[C@H]2CC[C@@H](C1)N2CC[C@H](NC(=O)C1CCC(F)(F)CC1)c1ccccc1` (some centres not stated), the Potency result in assay [1], in assay [2], in assay [3], in assay [4], in assay [5] and in [7] was “inactive” each time. For the same molecule, the Potency result in assay [14], in assay [10], in assay [11], in assay [12] and in assay [13] was “inactive” throughout. Besides, the molecule was classed as inactive in assay [6] and in [8].

On to `COc1ccc2c(c1)OC(C)(C)C(c1ccccc1)C2c1ccc(OCCN2CCCC2)cc1` (configuration not stated), for which the Potency entry in assay [1], in [2], in [3], in assay [4], in assay [5] and in assay [7] was “inactive” throughout. For the same molecule, the result in assay [6] and in [8] was inactive. For the same molecule, the figures for the Potency in assay [14], in [10] and in [11] were 3.76 µM (active), 5.31 µM (active) and 5.96 µM (active), respectively.

For `O=C(O)CCC/C=C\C[C@@H]1[C@@H](/C=C/[C@@H](O)COc2cccc(Cl)c2)[C@H](O)C[C@@H]1O`, the Potency entry in assay [1], in assay [2], in assay [3], in assay [4], in assay [5] and in assay [7] was “inactive” throughout. For the same molecule, the Potency result in assay [10], in assay [11], in assay [12], in [15], in assay [16] and in assay [17] was “inactive” in each case. Besides, the Potency result in [13] and in assay [18] was “inactive” in each case. Further, the molecule was called inactive in [6] and in assay [8].

For the molecule `CCCCCCCCCCCCCCCC(=O)O[C@@H]1[C@@H](O)[C@@H](O)[C@@H]([C@H](NC(=O)[C@@H]2C[C@@H](CCC)CN2C)[C@H](C)Cl)O[C@@H]1SC`, the Potency result in [1], in assay [2], in assay [3], in [4], in [5] and in assay [7] was “inactive” throughout. The Potency entry in assay [19], in assay [20], in [9], in [14], in [10] and in [11] was “inactive” each time. The Potency result in assay [12] and in assay [13] was “inactive” throughout. Moreover, the result in assay [6] was inactive.
